Data on 23 compounds can be found in ChEMBL document CHEMBL4296182, “CO-ADD screening of NIH NCI Diversity Set V”.

For part of these data: Results with a measured potency or affinity are listed apart.

One experiment has as its system Staphylococcus aureus. In words: Antibacterial activity against Staphylococcus aureus MRSA ATCC 43300 (CO-ADD:GP_020); MIC in CAMBH media using NBS plates, by Resazurin F(560/590). The conditions noted are these: Concentration 20 uM, ASSAY_TEST Inhibition of Bacterial Growth, detection method Resazurin, Fluorescence (ex560/em590), MEDIA CAMHB, plate type 384well, CORNING #3640, time 18 hr. It is filed as functional. For orientation: Alamar Blue is a resazurin reagent that responds to reducing activity.

For another experiment, the system named is Acinetobacter baumannii. The experiment can be described thus: Antibacterial activity against Acinetobacter baumannii ATCC 19606 (CO-ADD:GN_034); MIC in CAMBH media using NBS plates, by Resazurin F(560/590). It is filed as functional. The settings on record: Concentration 20 uM, ASSAY_TEST Inhibition of Bacterial Growth, detection method Resazurin, Fluorescence (ex560/em590), MEDIA CAMHB, plate type 384well, CORNING #3640, time 18 hr.

The test system of another experiment is Escherichia coli. In words: Antibacterial activity against Escherichia coli ATCC 25922 (CO-ADD:GN_001); MIC in CAMBH media using NBS plates, by Resazurin F(560/590). It counts as functional. The conditions noted are these: Concentration 20 uM, ASSAY_TEST Inhibition of Bacterial Growth, detection method Resazurin, Fluorescence (ex560/em590), MEDIA CAMHB, plate type 384well, CORNING #3640, time 18 hr.

In the next experiment the test system is Klebsiella pneumoniae. The settings on record: Concentration 20 uM; ASSAY_TEST Inhibition of Bacterial Growth; detection method Absorption (OD600); MEDIA CAMHB; plate type 384well; NBS; CORNING #3640; time 18 hr.
For a further experiment, the system named is Candida albicans. The settings on record: 20 µM.
The next experiment deals with Cryptococcus neoformans. The settings on record: Concentration 20 uM; ASSAY_TEST Inhibition of Fungal Growth; detection method Resazurin; Absorption (OD600-OD570); plate type 384well; NBS; CORNING #3640.

The term Inhibition denotes the drop in the measured response relative to a control, in per cent. Consider `COc1ccc(N/C=C2\C(=O)CCc3c2oc2cc(Cl)c(O)c(Cl)c32)cc1`, for which the Inhibition in the experiment on Staphylococcus aureus is 7.05%; with Acinetobacter baumannii, -14.01%; with Escherichia coli it was 13.43%; with Klebsiella pneumoniae, 4.7%; in the experiment with Candida albicans, 3.38%; in the experiment on Cryptococcus neoformans, -7.04%.
As for `c1ccc2sc(SCSc3nc4ccccc4s3)nc2c1`, the Inhibition in the experiment with Staphylococcus aureus was -0.38%; with Acinetobacter baumannii, -17.15%; in the experiment with Escherichia coli, 3.51%; with Klebsiella pneumoniae it was 4.08%; in the experiment on Candida albicans it was 12.5%; in the experiment with Cryptococcus neoformans it was -13.87%.
With `O=C(Nc1cc(-c2ccccc2)[nH]n1)c1ccc(Cl)cc1`, the Inhibition in the experiment with Staphylococcus aureus was 11.18%; in the experiment with Acinetobacter baumannii it was -15.73%; with Escherichia coli it was 6.31%; in the experiment with Klebsiella pneumoniae, 6.21%; in the experiment on Candida albicans, 8.34%; with Cryptococcus neoformans it was -8.44%.
For the compound `Cc1cc(C)n2c(C)nnc2c1`, the Inhibition in the experiment on Staphylococcus aureus is -1.68%; in the experiment with Acinetobacter baumannii, -10.08%; in the experiment on Escherichia coli it was 5.69%; in the experiment on Klebsiella pneumoniae, 10.38%; in the experiment with Candida albicans it was -0.15%; in the experiment on Cryptococcus neoformans it was -3%.
On to `O=[N+]([O-])c1cccnc1Oc1cc(Cl)c(Cl)cc1Cl`, for which the Inhibition with Staphylococcus aureus is 13.29%; in the experiment on Acinetobacter baumannii it was 1.57%; in the experiment on Escherichia coli it was 1.62%; in the experiment on Klebsiella pneumoniae, 4.9%; in the experiment on Candida albicans it was 1.25%; in the experiment on Cryptococcus neoformans, -4.41%.
In the case of `C=CCN=C(S)Nc1cccc([N+](=O)[O-])c1`, the Inhibition is -6.7% in the experiment on Staphylococcus aureus; -8.3% with Acinetobacter baumannii; 0.98% with Escherichia coli; 6.17% with Klebsiella pneumoniae; 0.93% in the experiment with Candida albicans; -2.12% with Cryptococcus neoformans.
For the compound `O=C(/C=C/c1ccc(Cl)s1)c1ccc(Cl)s1`, the Inhibition with Staphylococcus aureus was 14.77%; with Acinetobacter baumannii, 5.48%; with Escherichia coli it was -1.03%; with Klebsiella pneumoniae, 0.02%; in the experiment with Candida albicans, 4.39%; in the experiment on Cryptococcus neoformans, -6.98%.
Consider `CN(CC(=O)O)Cc1oc(CO)cc(=O)c1O`, for which the Inhibition in the experiment with Staphylococcus aureus was 10.58%; in the experiment on Acinetobacter baumannii it was -10.6%; in the experiment on Escherichia coli, 6.09%; with Klebsiella pneumoniae it was 19.22%; in the experiment on Candida albicans it was 0.31%; in the experiment with Cryptococcus neoformans, -9.52%.
On to `O=C(Nc1ccccc1)Oc1cccnc1O`, for which the Inhibition was 7.3% with Staphylococcus aureus; 9.45% in the experiment with Acinetobacter baumannii; -1.58% in the experiment on Escherichia coli; 18.58% with Klebsiella pneumoniae; 5.22% with Candida albicans; -7.26% in the experiment on Cryptococcus neoformans.
For the compound `Cn1c([N+](=O)[O-])cnc1N1CCN(c2nncs2)C1=O`, the Inhibition is 0.67% in the experiment on Staphylococcus aureus; -10.23% in the experiment with Acinetobacter baumannii; 2.52% with Escherichia coli; 15.88% in the experiment on Klebsiella pneumoniae; 1.82% with Candida albicans; -10.17% in the experiment with Cryptococcus neoformans.
Take `Cn1c(=O)c2c(ncn2CCOC(=O)C(C)(C)Oc2ccc(Cl)cc2)n(C)c1=O` [THEOFIBRATE]: the Inhibition with Staphylococcus aureus is -5.55%; in the experiment with Acinetobacter baumannii it was -11.51%; in the experiment on Escherichia coli it was 14.7%; with Klebsiella pneumoniae, 11.96%; in the experiment on Candida albicans, 0.53%; in the experiment on Cryptococcus neoformans it was -5.77%.
`Cc1csc(NC(=O)c2ccc(C(=O)Nc3nc(C)cs3)cc2)n1`: the Inhibition in the experiment with Staphylococcus aureus is -1.48%; in the experiment with Acinetobacter baumannii, 17.46%; in the experiment on Escherichia coli, 2.37%; with Klebsiella pneumoniae, 21.27%; in the experiment with Candida albicans it was -0.71%; in the experiment with Cryptococcus neoformans, -1.68%.
As for `Cc1c2cnccc2c(C)c2c1c1ccccc1n2CCOC(=O)c1ccccc1`, the Inhibition in the experiment on Staphylococcus aureus is -1.71%; in the experiment with Acinetobacter baumannii, 14.72%; with Escherichia coli, 4.49%; with Klebsiella pneumoniae, 5.61%; with Candida albicans, 22.1%; with Cryptococcus neoformans, -19.42%.
As to `O=C1c2cccc(Oc3ccccc3)c2C(=O)c2cccc(Oc3ccccc3)c21`, the Inhibition was 12.36% with Staphylococcus aureus; 6.18% in the experiment on Acinetobacter baumannii; -1.53% in the experiment with Escherichia coli; 10.6% in the experiment on Klebsiella pneumoniae; 2.19% in the experiment on Candida albicans; -5.27% in the experiment with Cryptococcus neoformans.
In the case of `Nc1cnc(Nc2ccc(Br)cc2)nc1N.O=S(=O)(O)O`, the Inhibition in the experiment on Staphylococcus aureus is 3.44%; with Acinetobacter baumannii, 7.82%; in the experiment on Escherichia coli it was -16.03%; in the experiment with Klebsiella pneumoniae it was 6.45%; in the experiment on Candida albicans it was 3.46%; in the experiment with Cryptococcus neoformans it was 6.23%.
As to `O=C(c1ccccc1)c1ccc(Sc2ccc([N+](=O)[O-])cc2)cc1`, the Inhibition in the experiment on Staphylococcus aureus is 11.06%; with Acinetobacter baumannii, -8.42%; with Escherichia coli, 1.44%; with Klebsiella pneumoniae, 19.14%; with Candida albicans, 2.18%; in the experiment on Cryptococcus neoformans it was -2.51%.
In the case of `CC12C(=O)N(c3nccs3)C(=O)C1(C)C1CCC2O1` (stereo not drawn), the Inhibition in the experiment on Staphylococcus aureus is 6.57%; in the experiment on Acinetobacter baumannii, 6.5%; in the experiment with Escherichia coli, 7.81%; in the experiment with Klebsiella pneumoniae, 14.08%; in the experiment on Candida albicans, 2.65%; in the experiment on Cryptococcus neoformans it was -13.24%.
On to `NC(=O)C1=C(N)c2ccccc2C1c1ccccc1` (stereo not drawn), for which the Inhibition was -22.4% in the experiment on Staphylococcus aureus; 2.22% with Acinetobacter baumannii; -18.86% with Escherichia coli; 1.18% in the experiment with Klebsiella pneumoniae; 4.94% in the experiment on Candida albicans; 28.25% in the experiment with Cryptococcus neoformans.
Consider `O=C1c2ccccc2C(=O)C1c1ccccn1`, for which the Inhibition with Staphylococcus aureus was -5.11%; with Acinetobacter baumannii, -11.28%; in the experiment on Escherichia coli, 2.88%; in the experiment with Klebsiella pneumoniae, 6.77%; in the experiment with Candida albicans it was 5.19%; with Cryptococcus neoformans, -6.9%.
Turning to `O=C(Nc1ccsn1)c1ccc(Cl)cc1Cl`, the Inhibition was 2.74% with Staphylococcus aureus; -9.67% in the experiment with Acinetobacter baumannii; 7.73% in the experiment with Escherichia coli; 13.89% in the experiment on Klebsiella pneumoniae; 3.31% with Candida albicans; 7.18% in the experiment on Cryptococcus neoformans.
As to `NS(=O)(=O)c1ccc(Cl)cc1[N+](=O)[O-]`, the Inhibition with Staphylococcus aureus is -0.55%; in the experiment with Acinetobacter baumannii, -3.88%; in the experiment with Escherichia coli it was 8.03%; in the experiment on Klebsiella pneumoniae it was 12.78%; in the experiment on Candida albicans it was 3.7%; with Cryptococcus neoformans, 15.75%.
Consider `Cc1nc(N)nc(Cl)c1CCC1OCCO1`, for which the Inhibition is 7.04% in the experiment on Staphylococcus aureus; -8.91% with Acinetobacter baumannii; 8.75% in the experiment with Escherichia coli; 6.29% with Klebsiella pneumoniae; 2.66% with Candida albicans; -6.74% in the experiment on Cryptococcus neoformans.
On to `c1ccc2cc(OCCOCCOc3ccc4ccccc4c3)ccc2c1`, for which the Inhibition with Staphylococcus aureus is 11.38%; in the experiment with Acinetobacter baumannii, 0.36%; in the experiment with Escherichia coli, 5.4%; in the experiment with Klebsiella pneumoniae, 11.21%; with Candida albicans, 5.37%; in the experiment with Cryptococcus neoformans it was -6.02%.
